# Data taken from the supplement of paper PMC4022240.
# ± gives the standard deviation.
# T1: HaloTag-ATRX ADD domain (163-292)
# T1 chain: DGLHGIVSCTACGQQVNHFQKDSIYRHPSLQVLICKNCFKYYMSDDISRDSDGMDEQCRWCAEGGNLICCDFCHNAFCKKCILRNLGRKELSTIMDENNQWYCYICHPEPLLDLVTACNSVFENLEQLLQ
# B1: H2B 7-19 A P A P K K G S K K A V T (peptide)
# chain: APAPKKGSKKAVT
# B2: H2A 11-23 R A K A K Tph R S S R A G L (peptide)
# chain: RAKAKTRSSRAGL
# B3: H2B 7-19 A P A P Kac Kac G S Kac K A V T (peptide)
# chain: APAPKKGSKKAVT
# B4: H2B 1-13 P E P A Kac S A P A P Kac K G (peptide)
# chain: PEPAKSAPAPKKG
# B5: H2A 11-23 R A K A K T R S S R A G L (peptide)
# chain: RAKAKTRSSRAGL
# Columns and labels:
# Experiment in all cases: peptide microarray binding signal (635 nm), min-max normalized on array (fraction of array maximum); higher = stronger binding
# [1] = biological target: T1, HaloTag-ATRX ADD domain (163-292)
# Experimental: (§1)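 Histone 13-mer peptides were synthesized as cellulose conjugates with a C-terminal 20-atom PEG linker and printed in triplicate on nitrocellulose. The sequence given is the unmodified backbone; PTMs (Kme1/2/3, Kac, Sph/Tph, Rme/Rme2a/Rme2s, Rcit) are listed in the label and the 'peptide modifications' condition. Slides were probed at 4 °C for 1 h with biotin-labelled (HQ)5-HaloTag reader fusions (ATRX-ADD, ING2-PHD) then streptavidin-Alexa647, or with rabbit histone antibodies then anti-rabbit Alexa647. The mean 635 nm signal of the triplicate spots was scaled 0-1 between the lowest and highest values on each array.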
# [2] = biological target: HaloTag-ING2 PHD (mouse Ing2 200-280)
# Experimental: as §1
# [3] = biological target: anti-H3K4me3 antibody ab8580
# Experimental: as §1
# [4] = biological target: anti-H3K9me3 antibody ab8898
# Experimental: as §1
# [5] = peptide region: H2B 7-19, binder concentration: 1:2,000 dilution
# [6] = peptide region: H2B 7-19, binder concentration: 1:10,000 dilution
# [7] = peptide region: H2A 11-23, peptide modifications: H2AT16ph, binder concentration: 1:2,000 dilution
# [8] = peptide region: H2A 11-23, peptide modifications: H2AT16ph, binder concentration: 1:10,000 dilution
# [9] = peptide region: H2B 7-19, peptide modifications: H2BK11ac H2BK12ac H2BK15ac, binder concentration: 1:2,000 dilution
# [10] = peptide region: H2B 7-19, peptide modifications: H2BK11ac H2BK12ac H2BK15ac, binder concentration: 1:10,000 dilution
# [11] = peptide region: H2B 1-13, peptide modifications: H2BK5ac H2BK11ac, binder concentration: 1:2,000 dilution
# [12] = peptide region: H2B 1-13, peptide modifications: H2BK5ac H2BK11ac, binder concentration: 1:10,000 dilution
# [13] = peptide region: H2A 11-23, binder concentration: 1:2,000 dilution
# [14] = peptide region: H2A 11-23, binder concentration: 1:10,000 dilution
binder,measurement,setting,value
B1,peptide microarray binding signal,"[1]; peptide region: H2B 7-19, binder concentration: 50 nM",0.002382 ± 1.1e-05
same,peptide microarray binding signal,"[1]; peptide region: H2B 7-19, binder concentration: 500 nM",0.00743 ± 0.0029
same,peptide microarray binding signal,"[2]; peptide region: H2B 7-19, binder concentration: 10 nM",0.00328 ± 6.2e-05
same,peptide microarray binding signal,"[2]; peptide region: H2B 7-19, binder concentration: 100 nM",0.00283 ± 4.6e-05
same,peptide microarray binding signal,[3]; [5],0.0043 ± 0.0018
same,peptide microarray binding signal,[3]; [6],0.00114 ± 1.2e-05
same,peptide microarray binding signal,[4]; [5],0.00116 ± 9.9e-05
same,peptide microarray binding signal,[4]; [6],0.001211 ± 1.2e-05
B2,peptide microarray binding signal,"[1]; peptide region: H2A 11-23, peptide modifications: H2AT16ph, binder concentration: 50 nM",0.0047 ± 9.3e-05
same,peptide microarray binding signal,"[1]; peptide region: H2A 11-23, peptide modifications: H2AT16ph, binder concentration: 500 nM",0.00824 ± 0.00034
same,peptide microarray binding signal,"[2]; peptide region: H2A 11-23, peptide modifications: H2AT16ph, binder concentration: 10 nM",0.00364
same,peptide microarray binding signal,"[2]; peptide region: H2A 11-23, peptide modifications: H2AT16ph, binder concentration: 100 nM",0.00794 ± 0.00055
same,peptide microarray binding signal,[3]; [7],0.000472 ± 1.2e-05
same,peptide microarray binding signal,[3]; [8],0.000913
same,peptide microarray binding signal,[4]; [7],0.000347 ± 7e-06
same,peptide microarray binding signal,[4]; [8],0.000807 ± 1.5e-05
B3,peptide microarray binding signal,"[1]; peptide region: H2B 7-19, peptide modifications: H2BK11ac H2BK12ac H2BK15ac, binder concentration: 50 nM",0.00809 ± 0.00032
same,peptide microarray binding signal,"[1]; peptide region: H2B 7-19, peptide modifications: H2BK11ac H2BK12ac H2BK15ac, binder concentration: 500 nM",0.0163 ± 0.00026
same,peptide microarray binding signal,"[2]; peptide region: H2B 7-19, peptide modifications: H2BK11ac H2BK12ac H2BK15ac, binder concentration: 10 nM",0.0198 ± 0.0062
same,peptide microarray binding signal,"[2]; peptide region: H2B 7-19, peptide modifications: H2BK11ac H2BK12ac H2BK15ac, binder concentration: 100 nM",0.0125 ± 0.0012
same,peptide microarray binding signal,[3]; [9],0.0168 ± 0.0011
same,peptide microarray binding signal,[3]; [10],0.00325 ± 0.00019
same,peptide microarray binding signal,[4]; [9],0.00323 ± 0.00057
same,peptide microarray binding signal,[4]; [10],0.00248 ± 0.00015
B4,peptide microarray binding signal,"[1]; peptide region: H2B 1-13, peptide modifications: H2BK5ac H2BK11ac, binder concentration: 50 nM",0.00439 ± 0.00015
same,peptide microarray binding signal,"[1]; peptide region: H2B 1-13, peptide modifications: H2BK5ac H2BK11ac, binder concentration: 500 nM",0.00957 ± 0.00041
same,peptide microarray binding signal,"[2]; peptide region: H2B 1-13, peptide modifications: H2BK5ac H2BK11ac, binder concentration: 10 nM",0.00853 ± 0.00038
same,peptide microarray binding signal,"[2]; peptide region: H2B 1-13, peptide modifications: H2BK5ac H2BK11ac, binder concentration: 100 nM",0.0114 ± 0.0021
same,peptide microarray binding signal,[3]; [11],0.00251 ± 0.0019
same,peptide microarray binding signal,[3]; [12],0.00108 ± 3.8e-05
same,peptide microarray binding signal,[4]; [11],0.00198 ± 0.00033
same,peptide microarray binding signal,[4]; [12],0.00225 ± 0.0002
B5,peptide microarray binding signal,"[1]; peptide region: H2A 11-23, binder concentration: 50 nM",0.00404 ± 4.2e-05
same,peptide microarray binding signal,"[1]; peptide region: H2A 11-23, binder concentration: 500 nM",0.00457 ± 5.4e-05
same,peptide microarray binding signal,"[2]; peptide region: H2A 11-23, binder concentration: 10 nM",0.003462 ± 3.2e-05
same,peptide microarray binding signal,"[2]; peptide region: H2A 11-23, binder concentration: 100 nM",0.00581 ± 0.00028
same,peptide microarray binding signal,[3]; [13],0.00125 ± 0.0004
same,peptide microarray binding signal,[3]; [14],0.000571
same,peptide microarray binding signal,[4]; [13],0.000257 ± 2.7e-06
same,peptide microarray binding signal,[4]; [14],0.000692 ± 7.3e-06
